From PubChem
TRb SRC2 PPI: inhibitors of human thyroid hormone receptor beta-SRC2 interaction; P10828; TRbeta-SRC2 peptide binding, fluorescence polarization; receptor liganded with 1 µM T3; Potency, µM (titrated, usually from 106 µM), usual class: inhibitors; 280,000 compounds, 0.065% hits; AID 1469; further: nearly all actives have a fitted effect of over 50% in size
Target sequence (P10828 whole entry, looked up): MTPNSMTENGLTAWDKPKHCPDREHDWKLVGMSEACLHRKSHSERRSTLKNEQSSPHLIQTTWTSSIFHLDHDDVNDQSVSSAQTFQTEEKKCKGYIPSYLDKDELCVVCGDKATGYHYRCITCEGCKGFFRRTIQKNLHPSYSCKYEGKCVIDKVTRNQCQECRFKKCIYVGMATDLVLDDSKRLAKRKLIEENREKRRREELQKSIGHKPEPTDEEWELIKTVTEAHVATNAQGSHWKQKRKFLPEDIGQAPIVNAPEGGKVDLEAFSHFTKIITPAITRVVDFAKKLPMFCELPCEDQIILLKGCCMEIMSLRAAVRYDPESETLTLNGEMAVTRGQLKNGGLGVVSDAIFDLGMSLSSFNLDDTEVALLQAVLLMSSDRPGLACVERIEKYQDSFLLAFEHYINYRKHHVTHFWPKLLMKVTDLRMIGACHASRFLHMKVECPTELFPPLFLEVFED
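Assay buffer: 20 mM Tris-HCl, 100 mM NaCl, 10% glycerol, 1 mM EDTA, 0.01% NP-40, 1 mM DTT, 1 uM T3, 5% DMSO; TRb LBD 0.6 uM, Texas Red SRC2 20 nM; FP after 5 hr.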
ERG-DNA inh: ERG Ets/DNA interaction inhibition | P11308 | fluorescence polarization, His-ERG Ets domain / labelled DNA | Potency, µM (top dose mostly 76.9 µM), most hits filed as inhibitors | 370,000 compounds, 0.028% hits | AID 624246; active means well fitted inhibition curve with a large enough effect in the polarisation, with a control signal flat; inconclusive means small, poorly fitted or top-dose-only effect, or effect the other way, or a change in a side signal; inactive means no such curve, though single readings can be large or run the other way; the % refers to the polarisation;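 further: polarization taken with two DNA probes labelled with fluorescein and Texas red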
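His-tagged ERG Ets domain (1 uM in the protein solution; 300mM KCl, 50mM Tris-HCl, 1mM EDTA, 1mM DTT, pH 7.5) received compound, then a probe mix of 5 nM fluorescein-DNA and 100nM Texas-615-DNA. Fluorescence polarization was read for both dyes.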
TR SRC2 fluor cs: alters Texas Red total fluorescence, flagging assay interference. TRb/SRC2 Texas Red total fluorescence interference. Potency, µM (doses to about 106 µM). 280,000 compounds, 0.29% hits; active means well fitted curve in either direction with a large enough effect; inconclusive means small, poorly fitted or top-dose-only effect
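Flags fluorescent or light-absorbing compounds by total fluorescence, S + 2P, at 555 nm excitation and 632 nm emission. Mixture: 20 nM Texas Red SRC2 peptide, 0.6 uM human TRb LBD, 1 uM T3, 5% DMSO; compound exposure 5 h at ambient temperature.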
Integrin act MD: activators of alpha7 integrin expression for muscular dystrophy | alpha7betagal myoblasts, beta-gal FDG fluorescence, 48 h | Potency, µM (titrated, usually from 38.3 µM), most hits filed as activators | 350,000 compounds, 0.064% hits; further: nearly all actives have a fitted effect of over 60% in size
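Alpha7betagal+/- myoblasts (passage 13) were plated 16-24 hr, then exposed to compounds (1:260 dilution of DMSO stock) for 48 hours at 37C. After MPER lysis, β-galactosidase reporter activity was read as FDG fluorescence (ex 480/em 540) after 30 minutes.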
RGS12 GoLoco inh: blocks human Gai1 binding to RGS12 GoLoco peptide, red readout; AID 880; Potency, µM (top dose mostly 61.6 µM), actives largely listed as inhibitors; Gai1:RGS12 GoLoco peptide FP, rhodamine, 10 min; 230,000 compounds, 0.44% hits; active means well fitted inhibition curve with a large enough effect, not every such curve was filed as active; inactive means no such curve, though single readings can be large or run the other way; further: nearly all actives have a fitted effect of over 30% in size
CBFb RUNX1 block: inhibitors of human CBF-beta and RUNX1 interaction. Q01196+Q13951. AlphaScreen CBFb-His/RUNX1-biotin binding, biochemical. Potency, µM (titrated, usually from 59.8 µM), most hits filed as inhibitors. 230,000 tested, under 10 active. AID 1477
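Read-out: AlphaScreen. Format: His-CBF-beta with biotinylated RUNX1 (30 nM each) preincubated 20 min, compound 15 min, Ni-chelate plus streptavidin beads 90 min; room temperature throughout.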
A number is an active result; - = inactive; ? = inconclusive; . = no result shown; [ ] = dose if it differs, or a comment. Only some compounds are listed: those with a hit (about 0.45% of all), similar ones and a draw of the others. Unless noted, the call rests on the fitted dose curve; in most records, active means well fitted curve in the direction sought with a large enough effect; inconclusive means small, poorly fitted or top-dose-only effect, or another doubt; inactive means no such curve, though single readings can be large; an effect the other way counts as inactive or inconclusive.

SMILES | TRb SRC2 PPI | ERG-DNA inh | TR SRC2 fluor cs | Integrin act MD | RGS12 GoLoco inh | CBFb RUNX1 block
Cc1cc(C(=O)Nc2cccc3ccccc23)c(C)o1 | . | - | . | 7.94µM | . | .
O=C(CN1CCOCC1)NCc1cc([N+](=O)[O-])ccc1O | . | - | . | 13µM | . | .
O=C(NCCc1ccc(Cl)cc1)C1CCN(c2ncnc3c2nc2n3CCCCC2)CC1 | - | - | - | . | . | .
OC(COc1ccccc1)Cn1c2ccccc2c2ccccc21 (configuration not stated) | - | - | - | - | - | -
CCn1c(C)c2c([n+]1CC)CC(C)(C)CC2=O | - | . | - | - | 11.2µM | -
CCNc1nc(NC(C)CC)nc(OC)n1 (configuration not stated) | - | . | - | . | . | .
COc1ccc(N(CC(=O)NCCC(C)C)C(=O)c2snc(C(=O)NC3CCCCC3)c2N)c(OC)c1 | . | - | . | 10µM | . | .
Cc1cc(OCC(=O)NC(C)C)ccc1Cl | - | - | - | 4µM | - | -
Cc1nc2ccccc2n2c(O)c(CC(=O)O)cc12 | ? | . | - | - | 12.6µM | -
C/C(=C\C(=O)c1cccnc1)Nc1ccc(O)cc1 | 14µM | - | - | - | - | -
C[C@H]1Cc2c(-c3ccccc3)nc3c(c2CO1)CN(C(=O)c1cc(I)ccc1F)CC3 | -[11.2 µM] | . | -[11.2 µM] | . | -[14.2 µM] | -[13.1 µM]
O=C(Nc1ccccc1)c1cc(Cl)ccc1O | - | . | - | . | . | .
Cc1cc(N=Cc2c(O)ccc3cc(Br)ccc23)no1 | ? | - | - | - | - | -
NC1=Nc2cccc3cccc1c23 | - | - | - | 7.9µM | 20µM | -
Oc1ccc2ccccc2c1/C=N/c1nccs1 | 35µM | - | ? | - | - | -
Nc1ccc(-c2nc3ccc(-c4nc5ccc(N)cc5[nH]4)cc3[nH]2)cc1 | - | . | 45µM[quencher] | . | - | ?
Cc1cc(=O)c2c(O)c3c(O)cc(=O)c4c3c3c(cc(O)c1c23)C(C)(C)C=4O | - | . | ? | . | 0.631µM | -
COc1ccc2nc(NC(=O)c3ccc(-c4cccc([N+](=O)[O-])c4)o3)sc2c1 | - | . | - | . | 2.2µM | -
CC(=O)N1c2ccc(S(=O)(=O)N(C)CC(=O)NCc3ccccc3)cc2CC1C (configuration not stated) | . | - | . | - | . | .
CCOC(=O)/C(C(N)=NCCO)=C(/O)c1ccccc1 | - | - | - | 12.6µM | - | -
CC1(C)c2ccccc2N2CC(=O)NC21/C=C/c1ccco1 (configuration not stated) | - | - | - | - | - | -
CC(=O)Nc1cccc(S(C)(=O)=O)c1 | - | 20µM | - | - | - | -
Cc1nnc(SCC(=O)Nc2ccc(Br)cc2)[nH]c1=O | - | - | 45µM[quencher] | . | . | .
O=C(Nc1ccccc1)c1ccc(-c2ccc([N+](=O)[O-])cc2)o1 | . | - | . | - | . | .
O=C(Nc1nc2ccc([N+](=O)[O-])cc2s1)c1ccco1 | - | . | - | . | - | ?
SMILES | TRb SRC2 PPI | ERG-DNA inh | TR SRC2 fluor cs | Integrin act MD | RGS12 GoLoco inh | CBFb RUNX1 block
C#CCCOC(=O)N1C2=NC(C(=O)OC)=C(C(=O)OC)[C@@H]3N(CC#CC)c4ccccc4[C@]23C[C@H]1C(=O)OC | -[11.2 µM] | . | -[11.2 µM] | . | -[14.2 µM] | -[13.1 µM]
Cc1ccc(C(=O)NCCn2c(C)cc3ccccc32)cc1C | - | - | - | . | . | .
O=C(c1ccc(Cl)cc1)c1ccc(Cl)cc1 | - | . | - | . | . | .
CCCCCCCCCn1ccc(=N)cc1 | - | - | - | - | - | -
CCOc1cccc(C2Nc3ccccc3-c3cc(C)nn32)c1O (configuration not stated) | - | - | 0.0004µM[quencher] | . | . | .
O=c1[nH]c2[nH]c(=S)[nH]c(=S)c2[nH]1 | . | . | . | . | -[14.2 µM] | .
COc1ccc2c(c1)[N+](=O)C(/C(C)=N/NC(N)=S)=C(C)[N+]2=O | . | . | . | . | -[14.2 µM] | .
COC(=O)c1c(-c2ccccc2)c(-c2ccccc2)nn(C)c1=O | - | - | - | - | . | .
COC(=O)C1=C(C(=O)OC)[C@@H]2N(Cc3ccccc3)c3ccccc3[C@@]23C[C@@H](C(=O)OC)N(S(=O)(=O)c2ccc([N+](=O)[O-])cc2)C3=N1 | -[11.2 µM] | . | -[11.2 µM] | . | -[14.2 µM] | -[13.1 µM]
c1ccc(-c2ccc(-c3ccccc3)cc2)cc1 | - | . | - | . | . | .
CNCc1ccccc1Sc1cc(O)ccc1O | - | - | - | - | 4.47µM | ?
COc1ccc(NC(=O)c2nnn(Cc3nc(-c4cc(OC)c(OC)c(OC)c4)oc3C)c2C)cc1Cl | - | - | 0.0089µM[quencher] | . | . | .
COc1cc(CCN2C(=O)N[C@@H](c3ccccc3)C(C(C)=O)=C2C)cc(OC)c1OC | - | . | - | . | - | -
COc1ccc(-c2csc3ncnc(N4CCN(c5ccccc5[N+](=O)[O-])CC4)c23)cc1 | . | - | . | 10µM | . | .
CCCCC/C=C\C\C=C/C=C/C=C/[C@@H](SC[C@H](NC(=O)CC[C@H](N)C(=O)O)C(=O)NCC(=O)O)[C@@H](O)CCCC(=O)O | - | . | - | . | - | -
CC1(C)CC(N)CC(C)(CN)C1 (configuration not stated) | - | . | - | . | . | .
c1ccc(OCCOc2ccccc2)cc1 | - | . | - | . | . | .
CC(=O)OCCNc1cc(N2CCN(C)CC2)c2noc3c2c1C(=O)c1ccccc1-3 | 44.7µM | - | 50.1µM[fluorescent] | - | - | ?
CC1=CN2C(=N)/C(=C/c3ccco3)C(=O)N=C2S1 | - | - | - | - | - | -
Cc1ccc(CNc2ncnc(N)c2[N+](=O)[O-])cc1 | - | - | - | 10µM | - | -
Cc1ccccc1CS(=O)(=O)CCC(=O)NCCCN1CCN(c2ccccc2F)CC1 | - | - | - | - | - | -
CC1CN(C(=O)CCC(=O)NCc2cccc(Cl)c2)c2ccccc2S1 (configuration not stated) | - | - | 28µM[quencher] | . | . | .
CCN(CC)C(=O)COC(=O)c1cc(-c2ccco2)nc2ccccc12 | - | - | 35µM[quencher] | - | - | .
CC1CN(C(=O)CCC(=O)NCc2ccccc2)c2ccccc2S1 (configuration not stated) | . | - | . | - | . | .
CCn1c(=O)c(=O)[nH]c2cc(C(=O)N3CCN(c4ccccc4F)CC3)ccc21 | - | - | 45µM[fluorescent] | - | - | -
Cc1c(N=Nc2ccc(O)cc2)c(=O)n(-c2ccccc2)n1C | - | - | - | - | - | -
COc1cc(OC)cc(-c2nnc3n2N=C(c2ccccc2OC)CS3)c1 | - | . | - | . | . | -
